Laboratory results from PubChem BioAssay (Tox21).
Where “and” joins values, the source holds several entries; their conditions need not be identical. Equal values may be shown once. Values without a mark were called inactive. Results filed as inconclusive are left out. A call without a number means that no potency is given here. Calls of active or inactive are those of the source. Calls come from the whole dose curve; as a rule, active = well fitted curve in the direction sought with a large enough effect in the repeat runs; inconclusive = weak or mixed curves; inactive = no such curve, though single readings can be large; an effect the other way counts as inactive or inconclusive.

Columns and labels:
[1] = Human pregnane X receptor (PXR) small molecule agonists, qHTS cell viability counter screen (AID 1346977); note: nearly all actives have a fitted effect of over 50% in size; note: potency is the fitted concentration of half-maximal effect
Summary of the method: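 PXR-Luc HepG2 cells in medium with 5% charcoal-stripped FBS were pre-incubated 5hr, then exposed to compounds for 24hr at 37C. Viability was read in the same wells by CellTiter-Fluor fluorescence, reagent added after 23hr with a 1hr incubation.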

[2] = Caspase-3/7 induction in HepG2 cells by small molecules, qHTS assay (AID 1346978); note: nearly all actives have a fitted effect of over 15% in size
Summary of the method: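 Wild-type HepG2 cells (2,000/well) were settled 5 h at 37 C, 5% CO2, then exposed to compounds in DMSO for 17 h. Caspase-3/7 activity was read by luminescence 30 min after adding Caspase-Glo 3/7 reagent at room temperature.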

[3] = Caspase-3/7 induction in CHO-K1 cells by small molecules, qHTS cell viability counter screen (AID 1346979); note: nearly all actives have a fitted effect of over 35% in size
Summary of the method: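 Wild-type CHO-K1 cells were seeded at 1,500 per well, rested 5hr at 37 C, then exposed to compounds in DMSO. After 16hr, CellTiter-Fluor reagent was added and fluorescence read 1hr later as the viability measure.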

[4] = Caspase-3/7 induction in HepG2 cells by small molecules, qHTS cell viability counter screen (AID 1346981); note: series mostly up to about 92 µM; nearly all actives have a fitted effect of over 30% in size
Summary of the method: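 Wild-type HepG2 cells (2,000/well) were allowed to settle for 5 hr at 37 C, 5% CO2, then dosed with compounds in DMSO by pin transfer. After 16 hr at 37 C, CellTiter-Fluor was added and fluorescence read 1 hr later.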

[5] = target: Nuclear receptor subfamily 1 group I member 2 (Homo sapiens) (UniProt O75469); assay: Human pregnane X receptor (PXR) small molecule agonists, qHTS assay (AID 1346982); note: nearly all actives have a fitted effect of over 35% in size; note: potency is the fitted concentration of half-maximal effect
Summary of the method: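 PXR-Luc HepG2 cells (CYP3A4 promoter-driven luciferase) were seeded in medium with 5% charcoal-stripped FBS, left 5 hr at 37 C, then exposed to compounds in DMSO for 24 hr. Luminescence was read after ONE-Glo addition.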

[6] = target: Cytochrome P450 2D6 (Homo sapiens) (UniProt P10635); assay: Cytochrome P450 Family 2 Subfamily D Member 6 (CYP2D6) small molecule antagonists: luciferase reporter qHTS assay (AID 1671196); note: nearly all actives have a fitted effect of over 50% in size; note: potency is the fitted concentration of half-maximal effect
Summary of the method: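 CYP2D6 enzyme–substrate mix was held with compound for 10 min at room temperature, then NADPH regeneration solution was added and the reaction ran 1 h at room temperature. Luciferin product was detected by luminescence after 20 min with detection reagent.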

[7] = target: Cytochrome P450 2C19 (Homo sapiens) (UniProt P33261); assay: Cytochrome P450 Family 2 Subfamily C Member 19 (CYP2C19) small molecule antagonists: luciferase reporter qHTS assay (AID 1671197); note: nearly all actives have a fitted effect of over 65% in size; note: potency is the fitted concentration of half-maximal effect
Summary of the method: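 CYP2C19 P450-Glo, 1536-well qHTS. Cpd + enzyme/proluciferin substrate 10 min RT; + NADPH regen, 37C 1 h; stop with luciferin detection reagent, 20 min RT, luminescence (RLU). Pos ctrl ketoconazole.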

[8] = target: Cytochrome P450 2C9 (Homo sapiens) (UniProt P11712); assay: Cytochrome P450 Family 2 Subfamily C Member 9 (CYP2C9) small molecule antagonists: luciferase reporter qHTS assay (AID 1671198); note: nearly all actives have a fitted effect of over 50% in size; note: potency is the fitted concentration of half-maximal effect
Summary of the method: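 CYP2C9 activity was measured with a P450-Glo proluciferin substrate. Enzyme–substrate mix was held with compound for 10 min at room temperature, then NADPH regeneration solution was added for 1 h at 37C. Luciferin product was read as luminescence.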

[9] = target: Cytochrome P450 1A2 (Homo sapiens) (UniProt P05177); assay: Cytochrome P450 Family 1 Subfamily A Member 2 (CYP1A2) small molecule antagonists: luciferase reporter qHTS assay (AID 1671199); note: nearly all actives have a fitted effect of over 50% in size; note: potency is the fitted concentration of half-maximal effect
Summary of the method: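 Human CYP1A2 activity measured with a P450-Glo proluciferin substrate; compounds in DMSO preincubated 10 min at room temperature with enzyme-substrate mix, then NADPH regeneration system added for 1 h. Luciferin detection reagent, 20 min, luminescence read.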

[10] = target: Voltage-gated inwardly rectifying potassium channel KCNH2 (Homo sapiens) (UniProt Q12809); assay: Human Ether-a-go-go-Related Gene (hERG) channel small molecule antagonists: fluorescence cell-based qHTS assay (AID 1671200)
Summary of the method: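 U2OS cells expressing the channel were plated at 1000 cells/well, incubated overnight at 37 C, then loaded with FluxOR II thallium-sensitive dye for 1 h at room temperature in the dark, with a further 10 min at room temperature before stimulation.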

[11] = target: Cytochrome P450 3A4 (Homo sapiens) (UniProt P08684); assay: Cytochrome P450 Family 3 Subfamily A Member 4 (CYP3A4) small molecule antagonists: luciferase reporter qHTS assay (AID 1671201); note: nearly all actives have a fitted effect of over 50% in size; note: potency is the fitted concentration of half-maximal effect
Summary of the method: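 P450-Glo CYP3A4 system with proluciferin substrate; compounds preincubated 10 min RT with enzyme-substrate mix, then NADPH regeneration added for 1 h RT. Detection reagent 20 min, luminescence read as relative luminescence units.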

[12] = target: Nuclear receptor subfamily 1 group I member 2 (Rattus norvegicus) (UniProt Q9R1A7); assay: Rat pregnane X receptor (rPXR) activation by small molecules, qHTS assay (AID 1346983); details: rPXR luciferase reporter cells, One-Glo luminescence, 24 h; active compounds read high; note: nearly all actives have a fitted effect of over 20% in size
Summary of the method: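 Cell-based rPXR luciferase reporter assay, 2,000 cells per well, rested 5hr at 37 C before compound addition in DMSO, then 24 hr at 37 C. One-Glo reagent was added and luminescence read after 30 min at room temperature.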

[13] = target: Nuclear receptor subfamily 1 group I member 2 (Homo sapiens) (UniProt O75469); assay: CYP3A4 induction through human pregnane X receptor (PXR) by small molecules, qHTS assay (AID 1346984); note: nearly all actives have a fitted effect of over 40% in size; note: potency is the fitted concentration of half-maximal effect
Summary of the method: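 DPX-2 cells (HepG2 co-transfected with PXR and CYP3A4 promoter-luciferase) treated with compounds 24 h at 37C; luciferin-IPA CYP3A4 substrate 3uM final added for 3 h, then One-Glo; luminescence read. qHTS format.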

[14] = Caspase-3/7 induction in CHO-K1 cells by small molecules, qHTS assay (AID 1346980); note: nearly all actives have a fitted effect of over 15% in size
Summary of the method: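 Wild-type cells were seeded at 1,500 per well and settled 5 hr at 37 C, 5% CO2, then exposed to DMSO-dissolved compounds for 17 hr. Caspase-Glo 3/7 reagent was added, and luminescence was read after 30min at room temperature.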

[15] = target: Nuclear receptor subfamily 1 group I member 2 (Homo sapiens) (UniProt O75469); assay: Human pregnane X receptor (PXR) activation by small molecules, qHTS assay (AID 1346985); note: nearly all actives have a fitted effect of over 40% in size
Summary of the method: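 DPX-2 cells (HepG2 co-transfected with a PXR response element and a CYP3A4-promoter luciferase construct) were seeded at 2,000 per well, rested 5 hr at 37C, then exposed to DMSO-dissolved compounds for 24 hr. Activation was read as luciferase luminescence.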

Cytochrome P450 3A4 (Homo sapiens), sequence (P08684 whole entry, looked up): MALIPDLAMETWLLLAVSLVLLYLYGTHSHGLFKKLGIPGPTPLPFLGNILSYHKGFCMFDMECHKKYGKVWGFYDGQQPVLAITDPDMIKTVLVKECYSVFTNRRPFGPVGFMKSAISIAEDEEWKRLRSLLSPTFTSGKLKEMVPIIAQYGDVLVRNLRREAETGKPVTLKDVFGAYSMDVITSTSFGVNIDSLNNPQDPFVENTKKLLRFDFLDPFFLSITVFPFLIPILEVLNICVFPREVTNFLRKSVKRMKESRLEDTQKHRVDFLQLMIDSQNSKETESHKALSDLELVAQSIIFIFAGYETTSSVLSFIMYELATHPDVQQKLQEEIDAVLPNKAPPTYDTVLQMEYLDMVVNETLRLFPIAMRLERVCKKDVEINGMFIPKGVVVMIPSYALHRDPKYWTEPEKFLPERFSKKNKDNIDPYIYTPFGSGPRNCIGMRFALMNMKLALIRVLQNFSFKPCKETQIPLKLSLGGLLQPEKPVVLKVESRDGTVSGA
Cytochrome P450 2C9 (Homo sapiens), sequence (P11712 whole entry, looked up): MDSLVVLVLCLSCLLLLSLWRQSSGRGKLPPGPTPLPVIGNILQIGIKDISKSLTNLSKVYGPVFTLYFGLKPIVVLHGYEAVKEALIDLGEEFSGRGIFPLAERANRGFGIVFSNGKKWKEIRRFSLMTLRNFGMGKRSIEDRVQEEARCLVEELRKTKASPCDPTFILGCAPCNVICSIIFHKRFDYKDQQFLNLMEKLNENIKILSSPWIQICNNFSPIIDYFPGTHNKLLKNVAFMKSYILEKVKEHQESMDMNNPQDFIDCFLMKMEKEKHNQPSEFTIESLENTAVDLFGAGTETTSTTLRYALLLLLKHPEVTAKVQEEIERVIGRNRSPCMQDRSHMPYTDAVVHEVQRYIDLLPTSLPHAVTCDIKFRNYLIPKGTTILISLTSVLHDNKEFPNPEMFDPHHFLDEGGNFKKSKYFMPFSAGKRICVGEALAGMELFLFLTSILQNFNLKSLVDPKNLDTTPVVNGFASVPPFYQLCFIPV
Cytochrome P450 2D6 (Homo sapiens), sequence (P10635 whole entry, looked up): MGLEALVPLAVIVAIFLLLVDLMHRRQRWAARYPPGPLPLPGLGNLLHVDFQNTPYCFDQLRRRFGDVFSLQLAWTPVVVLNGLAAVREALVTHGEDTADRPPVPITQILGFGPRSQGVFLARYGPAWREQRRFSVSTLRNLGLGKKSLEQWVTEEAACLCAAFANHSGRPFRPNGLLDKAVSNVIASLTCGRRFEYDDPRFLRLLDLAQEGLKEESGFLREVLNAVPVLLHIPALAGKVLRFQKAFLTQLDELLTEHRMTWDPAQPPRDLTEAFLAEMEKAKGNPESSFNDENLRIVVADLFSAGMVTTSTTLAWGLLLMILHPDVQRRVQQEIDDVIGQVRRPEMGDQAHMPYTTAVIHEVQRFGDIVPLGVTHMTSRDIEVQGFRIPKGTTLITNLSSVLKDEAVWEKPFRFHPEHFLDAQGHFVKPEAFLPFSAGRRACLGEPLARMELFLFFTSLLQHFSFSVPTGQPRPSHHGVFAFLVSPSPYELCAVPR
Nuclear receptor subfamily 1 group I member 2 (Rattus norvegicus), sequence (Q9R1A7 whole entry, looked up): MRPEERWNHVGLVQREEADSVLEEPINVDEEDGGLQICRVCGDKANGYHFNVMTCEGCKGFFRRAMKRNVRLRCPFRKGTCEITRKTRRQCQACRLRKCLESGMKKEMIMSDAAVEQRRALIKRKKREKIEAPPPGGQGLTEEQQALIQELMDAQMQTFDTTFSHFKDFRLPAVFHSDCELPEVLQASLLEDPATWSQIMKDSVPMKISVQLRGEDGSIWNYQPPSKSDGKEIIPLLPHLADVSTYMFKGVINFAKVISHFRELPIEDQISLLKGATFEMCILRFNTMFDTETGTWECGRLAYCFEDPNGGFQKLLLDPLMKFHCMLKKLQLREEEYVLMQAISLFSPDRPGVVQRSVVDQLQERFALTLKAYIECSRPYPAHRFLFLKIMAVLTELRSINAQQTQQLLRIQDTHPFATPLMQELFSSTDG
Cytochrome P450 2C19 (Homo sapiens), sequence (P33261 whole entry, looked up): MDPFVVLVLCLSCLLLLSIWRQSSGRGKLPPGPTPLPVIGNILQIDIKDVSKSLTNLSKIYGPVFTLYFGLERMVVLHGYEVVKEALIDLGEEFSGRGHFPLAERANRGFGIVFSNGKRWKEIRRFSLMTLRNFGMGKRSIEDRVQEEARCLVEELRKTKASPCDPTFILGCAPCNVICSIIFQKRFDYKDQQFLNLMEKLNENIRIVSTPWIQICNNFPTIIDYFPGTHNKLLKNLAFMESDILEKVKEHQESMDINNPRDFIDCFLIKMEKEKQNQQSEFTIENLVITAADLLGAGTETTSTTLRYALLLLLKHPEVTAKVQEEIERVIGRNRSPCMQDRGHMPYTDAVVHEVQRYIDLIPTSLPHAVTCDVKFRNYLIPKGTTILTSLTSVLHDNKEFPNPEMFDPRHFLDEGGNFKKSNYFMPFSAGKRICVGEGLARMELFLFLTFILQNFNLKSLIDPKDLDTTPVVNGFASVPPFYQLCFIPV
Voltage-gated inwardly rectifying potassium channel KCNH2 (Homo sapiens), sequence (Q12809 whole entry, looked up): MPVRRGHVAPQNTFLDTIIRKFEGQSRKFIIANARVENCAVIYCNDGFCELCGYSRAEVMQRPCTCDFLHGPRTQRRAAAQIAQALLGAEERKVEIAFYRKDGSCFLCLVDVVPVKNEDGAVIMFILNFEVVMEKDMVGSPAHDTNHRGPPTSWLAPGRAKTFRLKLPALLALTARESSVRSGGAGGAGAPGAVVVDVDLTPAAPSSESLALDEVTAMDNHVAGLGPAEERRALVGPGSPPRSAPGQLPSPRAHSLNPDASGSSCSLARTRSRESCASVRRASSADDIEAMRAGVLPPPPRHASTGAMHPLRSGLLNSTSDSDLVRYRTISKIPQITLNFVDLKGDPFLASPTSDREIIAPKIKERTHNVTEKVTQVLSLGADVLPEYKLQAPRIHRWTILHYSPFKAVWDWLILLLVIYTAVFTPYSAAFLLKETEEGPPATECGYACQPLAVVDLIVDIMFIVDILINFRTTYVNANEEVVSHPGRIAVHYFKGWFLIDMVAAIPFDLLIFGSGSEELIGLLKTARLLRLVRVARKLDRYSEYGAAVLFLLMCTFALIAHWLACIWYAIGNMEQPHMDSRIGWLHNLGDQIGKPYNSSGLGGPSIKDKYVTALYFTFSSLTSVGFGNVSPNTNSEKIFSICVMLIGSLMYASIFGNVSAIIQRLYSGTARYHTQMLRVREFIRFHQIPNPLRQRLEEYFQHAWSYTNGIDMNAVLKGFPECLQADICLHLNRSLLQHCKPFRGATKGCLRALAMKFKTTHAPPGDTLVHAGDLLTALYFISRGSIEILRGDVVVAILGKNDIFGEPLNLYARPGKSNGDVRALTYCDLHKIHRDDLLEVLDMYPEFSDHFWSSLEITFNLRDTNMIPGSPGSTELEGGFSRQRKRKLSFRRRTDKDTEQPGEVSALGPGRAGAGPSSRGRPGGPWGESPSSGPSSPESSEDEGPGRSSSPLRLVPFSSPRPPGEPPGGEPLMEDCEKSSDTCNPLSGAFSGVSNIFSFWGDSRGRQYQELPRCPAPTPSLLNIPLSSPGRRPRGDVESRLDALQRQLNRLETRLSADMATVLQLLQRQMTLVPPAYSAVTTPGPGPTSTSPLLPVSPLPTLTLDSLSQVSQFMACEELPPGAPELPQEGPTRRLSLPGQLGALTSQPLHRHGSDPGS
Nuclear receptor subfamily 1 group I member 2 (Homo sapiens), sequence (O75469 whole entry, looked up): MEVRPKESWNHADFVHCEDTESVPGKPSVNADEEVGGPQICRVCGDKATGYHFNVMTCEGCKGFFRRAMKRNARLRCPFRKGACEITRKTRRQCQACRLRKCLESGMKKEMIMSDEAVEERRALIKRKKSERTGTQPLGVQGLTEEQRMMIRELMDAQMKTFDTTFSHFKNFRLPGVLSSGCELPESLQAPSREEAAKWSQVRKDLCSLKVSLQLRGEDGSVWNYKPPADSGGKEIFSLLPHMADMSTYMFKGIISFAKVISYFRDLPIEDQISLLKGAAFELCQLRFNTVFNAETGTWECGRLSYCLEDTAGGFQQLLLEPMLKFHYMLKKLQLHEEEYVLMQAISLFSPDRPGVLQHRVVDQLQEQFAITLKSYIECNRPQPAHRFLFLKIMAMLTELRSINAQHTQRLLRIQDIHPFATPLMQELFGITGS
Cytochrome P450 1A2 (Homo sapiens), sequence (P05177 whole entry, looked up): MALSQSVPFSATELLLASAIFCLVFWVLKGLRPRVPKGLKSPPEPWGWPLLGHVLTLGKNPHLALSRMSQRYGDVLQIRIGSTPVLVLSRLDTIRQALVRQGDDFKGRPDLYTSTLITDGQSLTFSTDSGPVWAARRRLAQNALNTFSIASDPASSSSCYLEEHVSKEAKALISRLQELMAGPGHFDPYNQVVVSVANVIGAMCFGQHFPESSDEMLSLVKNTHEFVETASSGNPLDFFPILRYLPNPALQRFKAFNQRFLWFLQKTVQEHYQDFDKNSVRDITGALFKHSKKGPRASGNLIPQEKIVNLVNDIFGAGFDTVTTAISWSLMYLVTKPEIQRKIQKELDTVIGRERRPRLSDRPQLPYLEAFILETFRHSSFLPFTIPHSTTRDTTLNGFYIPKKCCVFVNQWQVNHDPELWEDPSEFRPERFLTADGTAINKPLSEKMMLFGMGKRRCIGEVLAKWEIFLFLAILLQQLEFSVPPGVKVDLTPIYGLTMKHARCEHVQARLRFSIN

| SMILES | Potency [1] | Potency [2] | Potency [3] | Potency [4] | Potency [5] | Potency [6] | Potency [7] | Potency [8] | Potency [9] | Potency [10] | Potency [11] | max activation [12] | Potency [13] | outcome [14] | Potency [15] |
| --- | --- | --- | --- | --- | --- | --- | --- | --- | --- | --- | --- | --- | --- | --- | --- |
| CCC(=O)OC(C)c1ccccc1 (stereo not drawn) | inactive | inactive | inactive | inactive | inactive | inactive | inactive | inactive | inactive | inactive | inactive |  |  |  |  |
| CC(=O)c1ccccc1O | inactive | inactive | inactive |  | inactive | inactive | inactive |  | inactive | inactive | inactive |  |  |  |  |
| CCN(CC)CCOCCOC(=O)C1(c2ccccc2)CCCC1 | 26.6 µM (active) | inactive | inactive | inactive |  |  | inactive | inactive | inactive | inactive |  | 0.476% | 12.6 µM (active) |  |  |
| CC(=O)CC(C)C | inactive | inactive | inactive |  | inactive | inactive | inactive | inactive |  | inactive | inactive |  |  | inactive |  |
| c1cnc(N2CCN(Cc3ccc4c(c3)OCO4)CC2)nc1 | inactive | inactive | inactive |  | inactive |  | 3.47 µM (active) | 15.5 µM (active) | 4.07 µM (active) | inactive |  |  |  | inactive |  |
| CN1N=C(C(N)=O)CCC1=O | inactive | inactive | inactive |  | inactive | inactive | inactive | inactive |  | inactive | inactive |  |  | inactive |  |
| CC/C=C\CC/C=C/C(OCC)OCC | inactive | inactive |  | inactive | 24.3 µM (active) |  | 56.4 µM (active) | 35.6 µM (active) |  | inactive | 31.7 µM (active) |  |  | inactive |  |
| COc1ccc2c(c1)CCCC2=O | inactive |  | inactive | inactive | inactive | inactive | inactive | inactive | 13.8 µM (active) | inactive | inactive |  |  | inactive |  |
| Cc1c(NC(C)C)c(=O)n(-c2ccccc2)n1C | inactive | inactive |  | inactive | inactive |  | inactive | inactive | 28.8 µM (active) | inactive | inactive | -1.85% | inactive | inactive | inactive |
| CC(C)OC(=O)c1ccccc1 | inactive | inactive |  | inactive | inactive | inactive | inactive | inactive | inactive | inactive | inactive |  |  | inactive |  |
| CC(C)(C)c1ccc(O)c(O)c1 | inactive | inactive |  |  | 63.2 µM (active) and 27.3 µM (active) | 23.8 µM (active) | inactive | 61.5 µM (active) | 41.1 µM (active) | inactive | inactive |  |  |  |  |
| CCCCNC(=O)NCCCC | inactive | inactive |  | inactive | inactive |  | 39.9 µM (active) |  | 35.6 µM (active) | inactive | inactive |  |  |  |  |
| CCN(CC)CCNC(=O)c1cc(S(C)(=O)=O)ccc1OC | inactive | inactive |  |  | inactive | 12.3 µM (active) | inactive | inactive | inactive | inactive | inactive | -2.45% | inactive | inactive | inactive |
| COC(=O)c1ccc(C)cc1C1=NC(C)(C(C)C)C(=O)N1 (stereo not drawn) | inactive | inactive |  |  |  | inactive | inactive | inactive | inactive | inactive |  |  |  |  |  |
| CCc1ccc(O)c(OC)c1 | inactive | inactive |  | inactive | inactive | inactive |  | inactive | 31.7 µM (active) | inactive | inactive |  |  | inactive |  |
| CCCCCOC(=O)CCCCC | inactive |  | inactive | inactive | inactive | inactive | inactive | inactive | inactive | inactive | inactive |  |  | inactive |  |
| CCOC(=O)CCC(C)=O | inactive | inactive |  | inactive | inactive | inactive | inactive | inactive | inactive | inactive | inactive |  |  | inactive |  |
| O=[N+]([O-])c1ccc(F)cc1F | inactive | inactive |  |  | inactive | inactive | inactive | inactive |  | inactive | inactive |  |  | inactive |  |
| O=c1cc(CO)occ1O | inactive | inactive |  | inactive | inactive | inactive | inactive | inactive | inactive | inactive | inactive |  |  | inactive |  |
| CCOc1ccc(C(=O)OCCN(CC)CC)cc1 | inactive | inactive |  | inactive | inactive | 1.55 µM (active) | inactive | inactive | 27.5 µM (active) | inactive | inactive | -2.52% | inactive |  | inactive |
| CC(C)(CC(=O)O)C(=O)O | inactive | inactive |  | inactive | inactive | inactive | 70.3 µM (active) | inactive | 12.5 µM (active) | inactive | inactive |  |  | inactive |  |
| C[C@@H]1CCN(C(=O)[C@H](CCCN=C(N)N)NS(=O)(=O)c2cccc3c2NC[C@H](C)C3)[C@@H](C(=O)O)C1 | inactive | inactive |  | inactive | inactive | inactive | inactive | inactive | inactive |  |  | -0.172% | inactive | inactive | inactive |
